Assay results: the supplement of paper PMC6089552
Out of some 3,200 compounds screened, about 300 (9.4%) showed activity. Many of the other results were omitted from the sample, so actives are more common in it than they were.

Test system: A673/TR/shEF
Experiment: cell viability (LOESS-normalised, relative to median of negative controls) (log2 ratio); higher = more viable cells (less compound effect), active = hit call of the paper (over 3 MAD below the median)
Settings: treatment time: 72 h
Summary of the method: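 For three days, A673/TR/shEF Ewing sarcoma cells in 384-well plates (1,500 per well) were treated with library compounds at two or more concentrations or with DMSO controls, after doxycycline had been added or withheld 24 h beforehand to induce EWS-FLI1 shRNA knockdown. Viability was read by CellTiter-Glo luminescence on an Envision reader. The data were LOESS-corrected per plate, divided by the median of negative controls and log2-transformed.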

[1] = 0.25 µM, library screen: screen1, EWS-FLI1 expression: high (no doxycycline)
[2] = 0.25 µM, library screen: screen1, EWS-FLI1 expression: low (doxycycline-induced shRNA knockdown)
[3] = 2.5 µM, library screen: screen1, EWS-FLI1 expression: high (no doxycycline)
[4] = 2.5 µM, library screen: screen1, EWS-FLI1 expression: low (doxycycline-induced shRNA knockdown)
[5] = 0.025 µM, library screen: screen2, EWS-FLI1 expression: high (no doxycycline)
[6] = 0.025 µM, library screen: screen2, EWS-FLI1 expression: low (doxycycline-induced shRNA knockdown)
[7] = 0.25 µM, library screen: screen2, EWS-FLI1 expression: high (no doxycycline)
[8] = 0.25 µM, library screen: screen2, EWS-FLI1 expression: low (doxycycline-induced shRNA knockdown)
[9] = 2.5 µM, library screen: screen2, EWS-FLI1 expression: high (no doxycycline)
[10] = 2.5 µM, library screen: screen2, EWS-FLI1 expression: low (doxycycline-induced shRNA knockdown)
[11] = 25 µM, library screen: screen2, EWS-FLI1 expression: high (no doxycycline)
[12] = 25 µM, library screen: screen2, EWS-FLI1 expression: low (doxycycline-induced shRNA knockdown)
[13] = 0.103 µM, library screen: screen3, EWS-FLI1 expression: high (no doxycycline)
[14] = 0.103 µM, library screen: screen3, EWS-FLI1 expression: low (doxycycline-induced shRNA knockdown)
[15] = 0.308 µM, library screen: screen3, EWS-FLI1 expression: high (no doxycycline)
[16] = 0.308 µM, library screen: screen3, EWS-FLI1 expression: low (doxycycline-induced shRNA knockdown)
[17] = 0.926 µM, library screen: screen3, EWS-FLI1 expression: high (no doxycycline)
[18] = 0.926 µM, library screen: screen3, EWS-FLI1 expression: low (doxycycline-induced shRNA knockdown)
[19] = 2.8 µM, library screen: screen3, EWS-FLI1 expression: high (no doxycycline)
[20] = 2.8 µM, library screen: screen3, EWS-FLI1 expression: low (doxycycline-induced shRNA knockdown)
[21] = 8.3 µM, library screen: screen3, EWS-FLI1 expression: high (no doxycycline)
[22] = 8.3 µM, library screen: screen3, EWS-FLI1 expression: low (doxycycline-induced shRNA knockdown)
[23] = 25 µM, library screen: screen3, EWS-FLI1 expression: high (no doxycycline)
[24] = 25 µM, library screen: screen3, EWS-FLI1 expression: low (doxycycline-induced shRNA knockdown)

Measured: cell viability (log2)

CCN(CCO)CCCC(C)Nc1ccnc2cc(Cl)ccc12 (stereo not drawn)
inactive: [1] 0.00358 | [2] 0.138 | [3] 0.146 | [4] 0.0473

CCN(CC)CCCC(C)Nc1c2ccc(Cl)cc2nc2ccc(OC)cc12 (stereo not drawn)
active: [11] -4.23 | [12] -2.71
inactive: [5] 0.148 | [6] 0.0788 | [1] 0.215 | [2] 0.197 | [7] 0.0911 | [8] 0.0849 | [3] 0.176 | [4] 0.252 | [9] 0.0338 | [10] 0.0518

CCN(CC)CCCC(C)Nc1ccnc2cc(Cl)ccc12 (stereo not drawn)
inactive: [5] 0.158 | [6] 0.0518 | [1] 0.0569 | [2] 0.0751 | [7] 0.0978 | [8] 0.0902 | [3] 0.0579 | [4] 0.079 | [9] 0.0873 | [10] 0.0425 | [11] 0.0565 | [12] 0.0987

CC1(C)C(=O)CC[C@@]2(C)C1C[C@@H](O)[C@@]1(C)C3=CC(=O)O[C@@H](c4ccoc4)[C@]3(C)CCC21 (stereo partly drawn)
inactive: [1] 0.0874 | [2] 0.0583 | [3] 0.0284 | [4] 0.0454

COc1cc2c(cc1O)C(Cc1ccc(O)cc1)N(C)CC2 (stereo not drawn)
inactive: [1] 0.127 | [2] 0.111 | [3] 0.067 | [4] 0.114

O=C(O[C@@H]1Cc2c(O)cc(O)cc2O[C@@H]1c1cc(O)c(O)c(O)c1-c1c([C@H]2Oc3cc(O)cc(O)c3C[C@H]2O)cc(O)c(O)c1O)c1cc(O)c(O)c(O)c1
inactive: [1] 0.0332 | [2] 0.0641 | [3] 0.0977 | [4] -0.0327

COc1ncc(-c2ccc3nccc(-c4ccnnc4)c3c2)cc1NS(=O)(=O)c1ccc(F)cc1F
active: [13] -0.686 | [14] -0.505 | [15] -1.07 | [16] -0.722 | [17] -1.88 | [18] -1.31 | [19] -2.85 | [20] -2.24 | [21] -3.29 | [22] -2.78 | [23] -3.83 | [24] -3.59

CC(=O)Nc1ccc2c(c1)C1C=CCC1C(c1ccc(Cl)cc1Cl)N2 (stereo not drawn)
inactive: [1] 0.141 | [2] 0.199 | [3] 0.113 | [4] 0.349

CCOC(=O)c1c(C)cc(O)c(C)c1O
inactive: [1] 0.117 | [2] 0.0649 | [3] 0.0865 | [4] 0.119

CS(=O)(=O)c1ccc(C(=O)Nc2ccc(Cl)c(-c3ccccn3)c2)c(Cl)c1
inactive: [13] 0.0228 | [14] 0.046 | [15] 0.0359 | [16] 0.0158 | [17] 0.0316 | [18] 0.0515 | [19] 0.0335 | [20] 0.0126 | [21] 0.0254 | [22] 0.0522 | [23] 0.025 | [24] 0.0484

CS(=O)(=O)c1ccc2nc(NC(=O)c3cccc(Cl)c3)sc2c1
active: [1] -0.0938
inactive: [2] 0.0657 | [3] 0.0503 | [4] 0.0275

COC(=O)C[C@H]1C(C)(C)C(=O)[C@@H]2C[C@@]3(O)C4=CC(=O)O[C@@H](c5ccoc5)[C@]4(C)CCC3[C@@]1(C)C2=O (stereo partly drawn)
inactive: [1] 0.0813 | [2] 0.00839 | [3] 0.172 | [4] 0.118

COc1ccccc1C1NC(=S)NC(C)=C1C(=O)Nc1ccccc1Cl (stereo not drawn)
inactive: [1] 0.153 | [2] 0.0944 | [3] 0.107 | [4] 0.0425

Cc1cc(=O)c2c(O)cc(O)c(C)c2o1
inactive: [1] 0.111 | [2] 0.0695 | [3] 0.0905 | [4] 0.0937

COc1ccc(-c2nc3ccc(C4=NNC(=O)CC4C)cc3[nH]2)cc1 (stereo not drawn)
inactive: [13] -0.0122 | [14] 0.0487 | [15] -0.0245 | [16] -0.0302 | [17] -0.00296 | [18] -0.0241 | [19] 0.0147 | [20] -0.00868 | [21] -0.0247 | [22] 0.0168 | [23] -0.172 | [24] -0.00571

O=C(/C=C/c1ccccc1)c1c(O)cc(O)cc1O
inactive: [1] 0.0431 | [2] 0.0419 | [3] 0.0216 | [4] -0.0857

O=C(C=Cc1ccccc1)c1ccccc1O
inactive: [1] 0.0713 | [2] 0.0789 | [3] 0.0334 | [4] 0.11

O=C(/C=C/c1cccc(S(=O)(=O)Nc2ccccc2)c1)NO
inactive: [13] 0.0161 | [14] 0.0578 | [15] 0.00773 | [16] 0.0247 | [17] -0.074 | [18] -0.000337
active: [19] -0.399 | [20] -0.113 | [21] -1.47 | [22] -0.52 | [23] -4.33 | [24] -2.11

O=S(=O)(c1ccc(Br)c2ccccc12)n1ccnc1
inactive: [1] 0.091 | [2] 0.0921 | [3] 0.103 | [4] 0.117

Cc1ccc(NC(=O)c2ccc(OC3CSC3)cc2)cc1
inactive: [1] -0.0477 | [2] -0.0107 | [3] 0.0585 | [4] 0.076

CCOc1cc(C(=O)Nc2ccc([N+](=O)[O-])cc2)cc(OCC)c1OCC
inactive: [1] 0.054 | [2] 0.0461 | [3] 0.0696 | [4] -0.156

COCc1cc(C)nc(SCC(=O)NC(C)(C)C)c1C#N
inactive: [1] 0.122 | [2] 0.0633 | [3] 0.0645 | [4] -0.0386

O=C1N(c2ccccc2)c2ccccc2C1(Cc1ccncc1)Cc1ccncc1
inactive: [7] 0.0704 | [8] 0.0498 | [10] 0.0762
active: [9] -0.0773

NC(=O)NCC(N)C(=O)O (stereo not drawn)
inactive: [1] -0.0311 | [2] 0.00393 | [3] 0.0385 | [4] 0.0656

O=C(O)/C=C(/CC(=O)O)C(=O)O
inactive: [1] 0.0822 | [2] 0.00778 | [3] 0.03 | [4] 0.0214
